Inconclusive results are not listed. Entries that show only a call come without a potency. Values without a mark were called inactive. The source made the active and inactive calls. Calls follow the shape of the dose curve; as a rule, active = well fitted inhibition curve with a large enough effect; inconclusive = small, poorly fitted or top-dose-only effect; inactive = flat fitted curve, though single readings scatter.
System: CRL-7250
Assay: qHTS assay to identify novel small-molecules to repurpose for Merkel cell carcinoma treatment (AID 1296009); also: nearly all actives have a fitted effect of over 60% in size
Conditions: MCC and control cell lines, CellTiter-Glo viability, 72 h; series mostly up to 92 µM
Method in brief: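 After compound transfer in DMSO, plates were kept 72 hr at 37 degree celsius. Luminescent ATP signal from CellTiter-Glo served as viability measure, normalized against DMSO and no-cell controls.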

SMILES	Potency	outcome
COCCN(C)Cc1ccc2nc3sc(C(=O)N(C)C4CCCCC4)cn3c2c1	inactive	–
Nc1c(-c2ccccc2)nc(Cl)c2c(O)n[nH]c(=O)c12	inactive	–
CCC[C@@H]1C[C@@H](C(=O)N[C@@H]([C@H]2O[C@H](SC)[C@H](O)[C@@H](O)[C@@H]2O)[C@@H](C)O)N(C)C1	inactive	–
COc1cc2c(cc1OC)CN(C(=O)[C@@H](NCc1ccncc1)C(C)(C)C)CC2	inactive	–
COc1cccc(OC)c1-c1nc(C(=O)N[C@@H](CC(C)C)C(=O)O)cn1-c1ccnc2cc(Cl)ccc12	inactive	–
CC1=C(C)C(=O)OC(C(C)C2C(O)CC3C4C5OC5C5(O)CC(OC6OC(CO)C(O)C(O)C6O)CC(O)C5(C)C4CCC32C)C1 (centres undefined)	inactive	–
COc1cc(Nc2nc3c(s2)CCCC3c2ccccc2)ccc1-n1cnc(C)c1 (centres undefined)	–	inactive [at 9.27 µM]
C[C@H](NCc1ccc(OCc2ccccc2F)cc1)C(N)=O	inactive	–
Cc1nc(C(=O)N2CCC[C@H]2Cc2nnc(-c3ccccc3)o2)c(-c2ccccc2F)s1	inactive	–
CC1CC(=O)C2C(O)(C1)CC(O)C13OC1c1c(O)cccc1C(=O)C23O (centres undefined)	inactive	–
O=C(O)c1ccc(OC2OC(CO)C(O)C(O)C2O)cc1 (centres undefined)	inactive	–
COc1ccc(/C=C/C(=O)O[C@H]2[C@@H]3C=CO[C@@H](O[C@@H]4O[C@H](CO)[C@@H](O)[C@H](O)[C@H]4O)[C@@H]3[C@@]3(CO)O[C@@H]23)cc1O	inactive	–
CC1(C)CC[C@]2(C(=O)O[C@@H]3O[C@H](CO[C@@H]4O[C@H](CO)[C@@H](O)[C@H](O)[C@H]4O[C@@H]4O[C@H](CO)[C@@H](O)[C@H](O)[C@H]4O)[C@@H](O)[C@H](O[C@@H]4O[C@H](CO)[C@@H](O)[C@H](O)[C@H]4O)[C@H]3O)CC[C@]3(C)C(=CCC4[C@@]5(C)CC[C@@H](O)[C@@](C)(C(=O)O[C@@H]6O[C@H](CO)[C@@H](O)[C@H](O)[C@H]6O)C5CC[C@]43C)[C@@H]2C1 (some centres undefined)	–	inactive [at 9.27 µM]
C=C[C@H]1[C@H](O[C@@H]2O[C@H](CO)[C@@H](O)[C@H](O)[C@H]2O)OC=C2C(=O)N3Cc4c([nH]c5ccccc5c4=O)[C@@H]3C[C@H]21	inactive	–
C[C@@H](CC[C@@H]1[C@@]2(C)CCCC(C)(C)C2CC[C@@]1(C)O)CC(=O)O (some centres undefined)	inactive	–
CC(=O)N(O)CCCCCN1C(=O)CCC1=O	inactive	–
COc1cc(COC2OC(CO)C(O)C(O)C2O)cc(OC)c1O (centres undefined)	inactive	–

SMILES	Potency	outcome
CC1OC(O[C@H]2[C@@H](O)C[C@@]3(C)C([C@H](O)C[C@]4(C)C3CC=C3C5CC(C)(C)CC[C@]5(C(=O)OC5OC(CO)C(O)C(O)C5OC5OCC(OC6OCC(OC7OCC(O)C(O)C7O)C(O)C6O)C(OC6OCC(O)(CO)C6O)C5O)CC[C@]34C)[C@]2(C)CO)C(O)C(O)C1O (some centres undefined)	–	inactive [at 9.27 µM]
O=C1NC(Cc2c[nH]c3ccccc23)C(=O)NC1Cc1cnc[nH]1 (centres undefined)	inactive	–
C[C@@H]1O[C@@H](O[C@H]2[C@H](OC(=O)[C@]34CCC(C)(C)C[C@H]3C3=CCC5[C@@]6(C)C[C@@H](O)[C@@H](O[C@@H]7O[C@H](CO)[C@@H](O)[C@H](O)[C@H]7O)[C@@](C)(CO)C6[C@H](O)C[C@@]5(C)[C@]3(C)CC4)OC[C@H](O)[C@@H]2O)[C@H](O)[C@H](O[C@@H]2OC[C@](O)(CO)[C@H]2O)[C@H]1O[C@@H]1OC[C@@H](O)[C@H](O[C@H]2O[C@H](C)[C@@H](O)[C@H](O)[C@@H]2O)[C@H]1O (some centres undefined)	–	inactive [at 9.27 µM]
CN(Cc1ccc(C(=O)O)cc1)c1ccc(OCc2c(-c3c(Cl)cccc3Cl)noc2C2CC2)nc1C(F)(F)F	inactive	–
COC(=O)[C@H](O)[C@H]1C(C)(C)[C@H](OC(C)=O)[C@@]2(O)C(=O)[C@]1(C)C1CC[C@]3(C)C(CC(=O)O[C@H]3c3ccoc3)[C@]13O[C@@H]32 (some centres undefined)	inactive	–
COC(=O)C1=COC(OC2OC(CO)C(O)C(O)C2O)C2C1C=CC2(O)CO (centres undefined)	inactive	–
C/C=C/C=C/C1=C2C(=O)C3(C)C4C(C(=O)CC(O)/C=C/C)=C(O1)C1(C)C2C2(C)OC1(O)C4(C)OC23O (centres undefined)	inactive	–
CC1(C)OC[C@H](NC(=O)Nc2ccc(Br)cc2Br)[C@H](c2ccccc2)O1	inactive	–
C=C[C@H]1C(O[C@@H]2O[C@H](CO)[C@@H](O)[C@H](O)[C@H]2O)OC=C2C(=O)N3CCc4c([nH]c5ccccc45)[C@H]3C[C@H]21 (some centres undefined)	inactive	–
CC(=O)O[C@@H]1C[C@@H](C)[C@](O)(CCC2=CC(=O)OC2)[C@@]2(C)CCCC(C)(C)C12 (some centres undefined)	inactive	–
CC(=O)O[C@@H](C[C@@H]1C=C(C)C(=O)O1)[C@H](C)[C@H]1CCC2[C@@]3(C)CC[C@H](O[C@@H]4O[C@H](CO)[C@@H](O)[C@H](O)[C@H]4O[C@@H]4O[C@@H](C)[C@H](O)[C@@H](O)[C@H]4O)C(C)(C)C3CC[C@@]2(C)[C@@]12COC(=O)C2 (some centres undefined)	–	inactive [at 9.27 µM]
C=C(C)C1CCC2(C(=O)O)CCC3(C(=O)O)C(CCC4C5(C)CCC(O)C(C)(C(=O)O)C5CCC43C)C12 (centres undefined)	inactive	–
CCCN1CCC=C(c2cc(-c3ccc(C)cc3)no2)C1	inactive	–
CC(=O)OCC1=C[C@H](O)[C@@H]2C(C(=O)O)=CO[C@@H](O[C@@H]3O[C@H](CO)[C@@H](O)[C@H](O)[C@H]3O)[C@H]12	inactive	–
CC1=CC(=O)CC(C)(C)C1CCC(C)O[C@@H]1O[C@H](CO)[C@@H](O)[C@H](O)[C@H]1O (some centres undefined)	inactive	–
Cc1ccc(Cc2c(C)nc3nc(SCC(=O)NCCN4CCNCC4)nn3c2C)cc1	inactive	–
CN(C)C(=O)C(O)C(Cc1ccccc1)NC(=O)c1cc2cc(Cl)ccc2[nH]1 (centres undefined)	inactive	–

— PubChem BioAssay (NCATS)
